Source: PubChem (several laboratories)
A selection: hits, their analogues and other compounds. The true share with any hit is near 2%.
eIF4E-4G inh – blocks eIF4E binding to eIF4G; TR-FRET eIF4E-eIF4GI(517-606) binding, 2 h; 0.37% of 220,000 active; inhibition, % at 21.7 µM;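 active = inhibition above about 30%, limit read from the data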;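 also: 0% = full FRET control wells and 100% = background wells lacking eIF4GI fragment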
Autophagy mod – alters autophagy in cells | MEF GFP-LC3 puncta imaging; test concentration mostly 10 µM | calls only at 10 µM (by protocol) | 0.98% of 190,000 active;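 active = percentage of spot-positive cells more than 3 SD above its plate mean, without a fluorescence outlier flag or 80% toxicity; inconclusive = no clear call, values can overlap the other calls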;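 also: spot-positive cell cutoff set from DMSO-treated cells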
Ins promoter up – MIN6 insulin promoter up-regulation | MIN6 insulin promoter-GFP reporter, high-content imaging; active compounds read high | z-score at 5 µM | 0.3% of 190,000 active;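 active = z-score above 3 at 5 µM with at least 500 cells counted in the well; inconclusive = wells under 500 cells, flagged as cytotoxic or low count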
PERK inhibitor – human PERK inhibition, primary cell-based screen; Q9NZJ5; CHO PERK-DD fusion, SEAP luminescence translation reporter; inhibition, % at 5.6 µM; 0.17% of 220,000 active; AID 1416;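 active = inhibition above the mean inhibition of all tested compounds plus 3 SD, set separately per screening campaign, cut at about 2.9% in these data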;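 also: PERK kinase domain activated by AP20187 dimerizer at 100 nM; 0% = DMSO with dimerizer and 100% = rapamycin at 8.4 µM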
Insulin prom inh – TRM-6 insulin promoter activity inhibition; TRM-6 cells (human fetal islet line), insulin promoter-eGFP reporter, imaging; reporter expression induced with tamoxifen; inhibition, % at 2 µM; 0.9% of 130,000 active; AID 1273;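 active = inhibition above the mean plus 3 SD, with well images judged a real hit on visual review, cut at about 60% in these data, passing the limit was not always enough; inconclusive = inhibition over the cutoff but images rejected on review; inactive = inhibition not above the cutoff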
Starred values were filed as active, the others as inactive; i = inactive; ? = inconclusive; . = not tested or not shown; + = active, no number.

SMILES | eIF4E-4G inh | Autophagy mod | Ins promoter up | PERK inhibitor | Insulin prom inh
CCN(CC)C(=O)CSc1nc(-c2ccccc2)ccc1C#N | 0.6 | i | -0.7 | 0.4 | .
O=c1oc2ccccc2n1CCCCCn1c(=O)oc2ccccc21 | 0.1 | i | 0.08 | -1.1 | .
CC(C)(C)c1ccc(C(=O)NNC(=O)C(=O)N2CCCCC2)cc1 | -1.9 | i | -0.25 | 0.9 | -36.7
O=C(Nc1cccc([N+](=O)[O-])c1)c1ccncc1 | 2.6 | i | -0.14 | 0.9 | 38.8
Cc1cc(CNC(=O)Cc2ccccc2)c2ccccc2n1 | -0.4 | + | -0.19 | -0.1 | -40.0
COc1ccc(-n2cc(C(=O)c3cc4ccccc4oc3=O)c(C(C)=O)n2)cc1 | -1.5 | i | -0.47 | 1.0 | -5.7
CC(C)Cn1c(-c2ccc(Br)o2)n[nH]c1=S | 12.9 | i | -0.15 | 0.9 | 3.3
O=C(Nc1ccc(Cl)cc1)c1cccs1 | 6.8 | i | -0.66 | 0.5 | 25.7
CC(=O)Oc1ccc2c(c1)OC(c1ccccc1)CC21CC(C)(C)NC(=S)N1 (centres undefined) | 39.0* | i | -0.49 | 0.5 | 7.0
COc1cc(O)cc2cc3c(c(O)c12)C(=O)CC(C)(O)O3 (centres undefined) | 70.8* | . | 0.77 | . | .
COc1ccc(CNC(=O)CCn2c(=O)oc3ccccc32)cc1 | -5.7 | i | -0.12 | -0.3 | 5.9
CCCCN(CCCC)S(=O)(=O)c1c(C)[nH]c(=O)[nH]c1=O | 0.0 | i | -0.19 | 0.0 | 72.7*
C=CCN1C(=O)/C(=C2/Sc3ccc(OC)cc3N2C)SC1=Nc1cccc(O)c1 | 0.3 | + | 0.95 | -0.6 | -162.5
C#CCn1c(-c2cccs2)nc2ccccc21 | 1.0 | i | 0.37 | 0.3 | 92.6*
Cc1nc(/C=C/c2ccccc2)[nH]c(=O)c1-c1ccccc1 | 1.1 | i | 0.35 | 0.9 | -35.7
COc1ccc(OC)c(S(=O)(=O)N2CCN(c3c(C)cccc3C)CC2)c1 | 72.7* | . | 0.39 | 0.7 | .
O=C(CCl)Nc1nc(-c2ccco2)c(-c2ccco2)s1 | 0.1 | i | -0.12 | 0.2 | 34.6
CCOc1cc(/C=N/NC(=O)c2ccncc2)ccc1OS(C)(=O)=O | 6.2 | i | 0.21 | -0.1 | 7.4
COc1cc(O)c2c(c1)OC(C)(C)CC2=O | -9.4 | i | 0.02 | 1.1 | -45.5
COC(=O)Cc1ccc(NC(=S)NCCSc2ccc(Cl)cc2)cc1 | -0.6 | . | 0.09 | -0.3 | .
S=c1[nH]nc(-c2ccccc2)n1CC1CCCO1 (centres undefined) | -4.5 | i | 3.06* | 1.4 | 32.0
Oc1ccc(Nc2nc(-c3ccc4ccccc4c3)cs2)cc1 | 2.7 | + | . | -0.7 | -60.0
Oc1ccc(-c2csc(Nc3ncccn3)n2)cc1 | -2.1 | i | 0 | 0.1 | .
CCOc1cc(C2NC(=S)NC(C)=C2C(=O)Nc2ccc(OC)cc2)ccc1O (centres undefined) | -2.3 | i | -0.15 | 3.4* | -69.2
COc1ccc(-c2nc3ccccc3[nH]2)cc1 | 13.0 | i | -0.06 | 0.8 | 94.4*
SMILES | eIF4E-4G inh | Autophagy mod | Ins promoter up | PERK inhibitor | Insulin prom inh
Cc1c(C(=O)N2CCCCC2)nn(-c2ccc(Cl)cc2)c(=O)c1C#N | 42.5* | i | -0.05 | 1.7 | -70.6
N#Cc1c(-c2cccs2)nc(SCC(=O)c2cccs2)[nH]c1=O | -6.3 | i | -0.57 | 2.7 | .
C/C(=N/NC(=O)c1cccs1)c1ccc(NC(=O)COc2ccc(Cl)cc2Cl)cc1 | -28.2 | + | 0.8 | 1.7 | .
O=C(O)c1ccc(Cl)c(NC(=S)NC(=O)c2ccccc2[N+](=O)[O-])c1 | 1.6 | i | 0 | 0.7 | .
COc1ccc(OC)c(N(CC(=O)N2CCN(c3cc(Cl)ccc3C)CC2)S(C)(=O)=O)c1 | 2.6 | + | -0.43 | -0.9 | -25.7
CNC(=O)COC(=O)c1cc(-c2ccccc2)nn1-c1ccccc1 | 1.0 | i | 0.43 | -0.4 | 0.0
Cc1ccccc1OCC(O)Cn1nnc2ccccc21 (centres undefined) | 1.2 | + | -0.21 | 0.3 | -44.4
CC1(C)CC2(CC(c3ccccc3)Oc3cc(O)ccc32)NC(=S)N1 (centres undefined) | -10.5 | i | 0 | -0.5 | -39.7
COc1ccc(N(Cc2ccccc2)S(=O)(=O)c2cccc(C(=O)NC3=NCCS3)c2)cc1 | 5.9 | i | -0.37 | -1.1 | -21.1
Cc1cc(C)n(-c2nc3c(c(=O)[nH]c(=O)n3C)n2CC(O)COc2ccc(Cl)cc2Cl)n1 (centres undefined) | -2.5 | + | 0.09 | -0.2 | -40.0
COc1ccc(C(=O)c2sc3nc(C)cc(-c4cccs4)c3c2N)cc1 | 1.7 | + | 2.67 | -0.1 | -177.8
NC(=O)c1cccnc1Nc1cccc(F)c1 | 15.0 | i | -0.64 | 1.5 | 86.7*
FC(F)(F)c1ccc(NC(=S)NCc2ccccc2)cc1 | -6.5 | i | . | 0.7 | 33.3
O=C(O)c1cc(S(=O)(=O)N2CCOCC2)ccc1N1CCOCC1 | 5.7 | i | 0.18 | 0.5 | 18.9
c1ccc(C2Oc3ccccc3C3CC(c4cccs4)=NN32)cc1 (centres undefined) | 1.9 | i | . | 0.6 | .
C[C@@H]1CN(Cc2nc(-c3cccs3)no2)C[C@H](C)O1 | -1.8 | + | 0.73 | 0.2 | .
CC(=O)NC(C)C(=O)OCC(=O)c1ccc(Cl)s1 (centres undefined) | -11.2 | i | -0.04 | 0.8 | 0.0
N#Cc1ccc(-c2cccnc2)nc1SCC(=O)c1ccccc1 | -12.1 | . | 2.09 | -0.3 | .
O=C1/C(=C/c2ccccc2)NC(=S)N1C(c1ccccc1)c1ccccc1 | -2.6 | + | . | -0.8 | 26.1
Cc1nc(=O)c(-c2ccccc2)c(C)n1CC1CCCO1 (centres undefined) | 5.7 | i | 0.41 | 0.7 | -33.3
COc1ccc(C(=O)NC(C(=O)NCC2CCCO2)C(C)C)cc1 (centres undefined) | -5.2 | i | 1.38 | 0.4 | 81.8*
C=CC[n+]1ccc(/C=C2\C=Cc3cc(C)ccc3N2CC)c2ccccc21 | -7.9 | i | . | 0.7 | .
O=C(CN(C(=O)CNS(=O)(=O)c1ccccc1)C1CCCC1)NCC1CCCO1 (centres undefined) | -3.8 | i | -0.88 | -0.4 | .
CCOc1cc(/C=N/NC(=O)c2ccc(-c3csc(Nc4ccc(C)cc4)n3)cc2)ccc1OCC(=O)O | 31.1* | i | -0.54 | 1.6 | 6.2
C=CCNc1nc(S(=O)Cc2ccc(C)cc2)nc2c1CCCC2 (centres undefined) | 3.8 | i | -0.71 | 0.1 | 73.3*
O=C1OC(Nc2cc(Br)cc3cccnc23)c2ccccc21 (centres undefined) | 1.3 | i | 0.09 | 0.0 | -30.0
CCOC(=O)c1nnn(-c2nonc2N)c1-c1ccc(OCC)cc1 | 5.5 | i | 3.82* | -0.3 | 0.0
CC(C)Cc1cc(C(=O)NCc2cccs2)no1 | -1.3 | i | . | 3.4* | 100.0*
COCCSc1nnc(-c2cccc(C#N)c2)n1C | 5.0 | i | -0.42 | 3.3* | -78.6
